# Source: PubChem BioAssay AID720648 (The Scripps Research Institute Molecular Screening Center, 2013)
# Hit rate of the full screen: of about 370,000 compounds, about 3,100 (0.84%) were called active. The entries come from a sample that favours actives as a whole. Values without a mark were called inactive.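 The calls were made as follows: active = inhibition above the mean of compounds lying between control limits plus 3 SD, set per campaign (cut at about 8.5% in these data); inactive = the rest.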
# Target: Disintegrin and metalloproteinase domain-containing protein 17 (Homo sapiens) (UniProt P78536)
# Experiment: inhibition of ADAM17 peptide cleavage – biochemical, QFRET, primary screen (AID 720648);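 also: 0% = DMSO-only wells as the low control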
# Details: recombinant ADAM17, EDANS/DABCYL FRET peptide cleavage; at 6.95 µM; hits give high values
# Chain of Disintegrin and metalloproteinase domain-containing protein 17 (Homo sapiens) (P78536 215-824 limits assumed): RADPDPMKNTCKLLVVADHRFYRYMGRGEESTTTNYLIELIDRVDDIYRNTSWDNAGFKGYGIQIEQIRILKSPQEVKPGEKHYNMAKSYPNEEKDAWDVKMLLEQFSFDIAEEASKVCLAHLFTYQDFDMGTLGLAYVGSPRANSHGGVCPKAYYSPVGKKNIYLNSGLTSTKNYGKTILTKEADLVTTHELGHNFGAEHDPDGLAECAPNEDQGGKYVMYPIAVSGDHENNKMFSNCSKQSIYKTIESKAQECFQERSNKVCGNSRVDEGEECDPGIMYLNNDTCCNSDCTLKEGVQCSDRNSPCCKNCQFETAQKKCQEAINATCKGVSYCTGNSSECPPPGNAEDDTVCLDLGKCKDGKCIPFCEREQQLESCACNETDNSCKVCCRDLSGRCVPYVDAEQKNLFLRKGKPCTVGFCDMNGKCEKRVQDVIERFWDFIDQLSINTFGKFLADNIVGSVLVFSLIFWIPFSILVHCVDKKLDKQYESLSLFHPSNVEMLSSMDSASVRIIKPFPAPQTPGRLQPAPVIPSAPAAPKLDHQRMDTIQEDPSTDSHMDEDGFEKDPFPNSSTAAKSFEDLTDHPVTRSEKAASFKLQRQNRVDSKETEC
row,SMILES,inhibition
1,CC(=O)c1ccc(Cc2ncc(C(F)(F)F)cc2Cl)s1,-2.56%
2,CC(C)CC1C(=O)N(Cc2cn(CC3CCCCC3)nn2)CCS(=O)(=O)N1Cc1ccc(-c2ccc(Cl)cc2)cc1 (centres undefined),-0.31%
3,CC1Cc2ccccc2N1S(=O)(=O)c1cccc(C(=O)NCC(c2ccco2)N2CCCC2)c1 (centres undefined),-2.28%
4,CCN1C(=O)C(=O)N(CC(=O)Nc2cc(C)ccc2C)C1=O,-0.07%
5,CC12C(=O)N(c3ccccc3)C(=O)C1C(c1ccccc1)N1CCCN12 (centres undefined),0.41%
6,CCOC(=O)c1ccc(CS(=O)c2ccc(Cl)cc2)o1 (centres undefined),-2.74%
7,O=C(C1=C[C@H](c2ccc(C(F)(F)F)cc2)C[C@H](OCc2ccc(CO)cc2)O1)N1CCN(Cc2ccccc2)CC1,5.72%
8,C=CC[C@@H](CC(=O)N[C@H](CO)Cc1ccccc1)C(=O)N[C@@H](COC(=O)[C@@H](CC=C)Cc1ccc(F)cc1)Cc1c[nH]c2ccccc12,-0.68%
9,CC1(C(=O)NCc2ccc3c(c2)OCO3)CCN1CCc1ccccc1 (centres undefined),4.37%
10,Cc1ccc(S(=O)(=O)N2CCN(C(=O)COC(=O)CNC(=O)c3ccc(C(C)(C)C)cc3)CC2)c(C)c1,-2.11%
11,COc1ccccc1CC1(C)C(=O)Nc2ccc(OC(F)(F)F)cc21 (centres undefined),6.39%
12,CCOC(=O)[C@]12CCCC3=C1N(CCC3)C(=O)[C@@H](CC(=O)N1CCSCC1)C2,0.18%
13,NS(=O)(=O)c1ccc(NC(=O)COC(=O)C2(c3ccc(F)cc3)CCCC2)cc1,10.8% (active)
14,COc1ccc(CSc2nnc(-c3cccc(C)c3)n2C)cc1,-0.21%
15,COC(=O)C1CN(CC(C)C)CCS(=O)(=O)N1Cc1ccc(F)cc1 (centres undefined),-5.05%
16,O=C(CN1CCN(c2ncc(C(F)(F)F)cc2Cl)CC1)Nc1ccc2c(c1)OCO2,-4.94%
17,COc1ccc(N2C(=O)C(CC(=O)Nc3ccccc3)N(Cc3ccc(OC)c(OC)c3)C2=O)cc1 (centres undefined),-0.55%
18,CCCCNC(=O)C[C@H]1C(=O)N(Cc2ccc(OC)cc2)C2=CCCC[C@@]21C(=O)OCC,-4.97%
19,CC(CCN1CCC(C(O)(c2ccccc2)c2ccccc2)CC1)Oc1ccc(Cl)cc1 (centres undefined),4.85%
20,N#Cc1ccccc1OC[C@@H](O)CN1CCC(C(O)(c2ccccc2)c2ccccc2)CC1,-1.12%
21,O=C(c1ccccc1)N1CCN(c2ccc([N+](=O)[O-])c(NCc3ccco3)c2)CC1,9.15% (active)
22,O=C(CSc1nnc(Nc2ccccc2)s1)Nc1cccnc1Cl,8.69% (active)
23,O=C(CSc1nc(Nc2ccccc2)nc(N2CCOCC2)n1)Nc1cc(Cl)ccc1O,10.2% (active)
24,CCCC[C@H]1C2CC(OC(=O)NCc3ccccc3)C(C2)[C@H]2CCCCN21 (some centres undefined),-10.2%
25,O=C1[C@H]2[C@@H](c3ccc(F)cc3)N3C(=O)N(c4ccc(C(F)(F)F)cc4)C(=O)[C@@]3(Cc3ccccc3)[C@H]2C(=O)N1C1CCCCC1,1.1%
26,C[C@@H]1COc2cccc(N3CCCC3)c2S(=O)(=O)N1C,-5.16%
27,O=C(NCC1COc2ccccc2O1)c1ccc(NC(=O)c2cc(F)ccc2F)cc1 (centres undefined),2.47%

row,SMILES,inhibition
1,COc1ccc(-n2c(COc3ccc(C)cc3)nnc2SCC(=O)Nc2ccc(Oc3ccccc3)cc2)cc1,-2.03%
2,COc1ccc(C(=O)Nc2ccc(C3(C#N)CCCC3)cc2)cc1OC,8.73% (active)
3,O=C(OCC#CCSc1nnc(-c2ccco2)o1)c1ccc(F)cc1,-3.45%
4,Nn1c(SCC(=O)N2c3ccccc3Sc3ccccc32)nnc1-c1n[nH]c2c1CCC2,5.84%
5,CCc1cccc(NC(=O)COC(=O)C2CCN(c3ccc(C(F)(F)F)cn3)CC2)c1,8.96% (active)
6,O=C(Nc1ccc(F)cc1)N1CCCC(c2nc3c(nnn3Cc3ccccc3Cl)c(=O)[nH]2)C1 (centres undefined),-4.29%
7,O=C1NC(=O)C(c2ccc(Cl)cc2)N1 (centres undefined),35.4% (active)
8,Cc1ccc(CC2(C)C(=O)Nc3ccc(OC(F)(F)F)cc32)cc1 (centres undefined),8.02%
9,O=C(O)CCC(=O)N(Cc1ccco1)c1nc(-c2ccccc2)cs1,-2.47%
10,C[C@H]1CN(c2ccc(Br)cc2)C(=O)[C@@H]1CC(=O)Nc1ccc(Br)cc1,-0.38%
11,C#CCN(C[C@H]1[C@H](OC(=O)NC2CCCC2)[C@H](OC(=O)NC2CCCC2)C[C@H]2C(=O)N(c3ccccc3)C(=O)[C@@H]12)S(=O)(=O)c1ccc(C)cc1,9.64% (active)
12,CCC(c1ccc(NC(=O)OC(C)(C)C)cc1)c1cc(OC)cc(OC)c1 (centres undefined),3.59%
13,O=C(c1ccccc1)c1ccc(-c2ccccc2C(=O)NC2CCCCN(Cc3ccc(Cl)cc3)C2=O)cc1 (centres undefined),-0.61%
14,CSc1ccc(CNC(=O)c2ccc(NC(=O)C3=CSCCO3)cc2)cc1,0.22%
15,COc1cccc(/C=C2\CC3(OC(C)=O)CCCN2C3)c1 (centres undefined),3.86%
16,Cc1cc(=O)[nH]c(SCC(=O)Nc2ccc(F)cc2F)n1,6.65%
17,CCC(=O)c1c(CC)c2n3c1=CC[C@H]3CC(Br)C=2 (some centres undefined),-4.68%
18,C=CCC[C@@H](Cc1ccc(F)cc1)C(=O)O[C@H](CNC(=O)[C@H](CC=C)CC(=O)N(CCO)Cc1ccccc1)c1ccccc1,13.4% (active)
19,COc1ccc(-c2cc(C3CCN(c4ncccc4[N+](=O)[O-])CC3)[nH]n2)cc1,9.29% (active)
20,COc1ccccc1N(C(=O)Cn1nnc2ccccc21)C(C(=O)NCc1ccco1)c1ccc(C)o1 (centres undefined),-3.12%
21,CCCCCCN1C[C@@H](O)[C@H](n2cc(COC(=O)c3ccccc3)nn2)C[C@@H]1c1ccc(Cl)cc1,-1.65%
22,COC(C(=O)NCc1ccccc1C)c1ccccc1 (centres undefined),-5.21%
23,O=C(Nc1ccccc1C(=O)NCCCn1ccnc1)c1ccc(Cl)cc1Cl,2.53%
24,O=C(C1CCCN1S(=O)(=O)c1ccccc1)N1CCc2ccccc2C1 (centres undefined),1.33%
25,C[C@H]1[C@H](NC(=O)c2cccc(N(C)C)c2)CC[C@@]23CCCN2C(=O)CCC[C@@H]13,-31.1%
26,COc1cccc(CSc2nnc(-c3cccnc3)n2Cc2ccccc2)c1,-1.8%
27,Cc1cccc(C(=O)Nc2c(-c3ccc(F)cc3)nc3ncccn23)c1,-94.5%
